Results: publication PMC4336329 (PLoS ONE, 2015)
About 14,000 (4.5%) of roughly 310,000 compounds showed an effect of 50% or more. The effect is printed as a negative number. The sample as a whole holds a higher share of strong results than the screen did.

Molecular target: human ether-à-go-go-related gene (hERG) potassium channel (human, UniProt Q12809)
Experiment: primary screen, population patch clamp on CHO cells stably expressing hERG; higher = less effect of the substance
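Also: peak tail current of the secondary pulse compared with the same well before compound.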

human ether-à-go-go-related gene (hERG) potassium channel, sequence (Q12809 whole entry, looked up): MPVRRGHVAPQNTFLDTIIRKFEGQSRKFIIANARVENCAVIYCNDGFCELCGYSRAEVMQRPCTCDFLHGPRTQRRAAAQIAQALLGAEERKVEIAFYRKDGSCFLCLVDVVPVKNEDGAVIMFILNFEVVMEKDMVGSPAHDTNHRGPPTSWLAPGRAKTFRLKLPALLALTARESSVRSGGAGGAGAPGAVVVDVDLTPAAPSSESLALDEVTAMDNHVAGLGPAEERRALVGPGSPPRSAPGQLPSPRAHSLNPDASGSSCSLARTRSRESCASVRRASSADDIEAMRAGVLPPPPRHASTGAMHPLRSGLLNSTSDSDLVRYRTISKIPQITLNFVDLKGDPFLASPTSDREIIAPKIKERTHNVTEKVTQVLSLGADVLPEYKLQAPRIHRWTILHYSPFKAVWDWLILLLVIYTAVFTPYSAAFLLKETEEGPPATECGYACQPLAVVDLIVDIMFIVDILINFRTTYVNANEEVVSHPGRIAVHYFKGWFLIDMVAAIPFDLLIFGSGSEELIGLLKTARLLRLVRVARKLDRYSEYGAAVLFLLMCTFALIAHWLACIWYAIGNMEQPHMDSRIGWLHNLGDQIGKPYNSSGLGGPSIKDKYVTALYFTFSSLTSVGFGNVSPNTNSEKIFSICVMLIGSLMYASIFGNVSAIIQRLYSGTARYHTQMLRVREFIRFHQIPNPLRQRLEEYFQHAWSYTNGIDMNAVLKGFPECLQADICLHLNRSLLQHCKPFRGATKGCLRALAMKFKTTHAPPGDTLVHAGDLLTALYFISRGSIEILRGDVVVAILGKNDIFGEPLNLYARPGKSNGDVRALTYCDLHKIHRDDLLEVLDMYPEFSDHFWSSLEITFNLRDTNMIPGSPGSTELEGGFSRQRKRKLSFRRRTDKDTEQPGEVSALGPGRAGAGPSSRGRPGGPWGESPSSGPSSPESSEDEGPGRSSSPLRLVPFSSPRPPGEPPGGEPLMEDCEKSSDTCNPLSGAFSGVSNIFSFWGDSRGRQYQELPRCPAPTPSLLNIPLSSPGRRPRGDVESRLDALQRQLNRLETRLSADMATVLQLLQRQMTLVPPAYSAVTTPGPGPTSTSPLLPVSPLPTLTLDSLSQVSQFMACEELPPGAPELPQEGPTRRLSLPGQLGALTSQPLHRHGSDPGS

Structure (SMILES) | hERG current change (%, negative = inhibition) at 10uM
CCOC(=O)/C(C#N)=C/c1cccn1-c1ccc(Cl)cc1 | 2.73%
COC(=O)c1ccc(-c2ccco2)n1Cc1ccccc1Cl | -1.48%
COCC(C)OC(=O)C(C#N)c1nc2ccccc2nc1N1CCN(Cc2ccccc2)CC1 (centres unmarked) | -31%
Cc1csc(NC(=O)c2sccc2C)n1 | 12.7%
COc1ccc(C(=O)NCC(=O)N2CCN(C(=O)c3ccco3)CC2)cc1 | -13.7%
Cc1ccc(S(=O)(=O)N2CCN(C(=O)c3ccc(N4CCCCC4)c([N+](=O)[O-])c3)CC2)cc1 | -10.2%
CCOc1ccc(NC(=O)CSc2nnc(C3CC3)n2C2CC2)cc1 | -15.7%
COc1ccc([N+](=O)[O-])cc1N(CC(O)CN1CCCCC1)S(=O)(=O)c1ccc(C)cc1 (centres unmarked) | -42.7%
COc1ccc(-n2nc(C(=O)NCC(=O)N3CCN(c4cccc(Cl)c4)CC3)c3ccccc3c2=O)c(OC)c1 | -2.74%
CCN(CC)C(=O)c1cn(-c2ccccc2)nc1-c1ccc2c(c1)OCCO2 | -3.56%
CN(Cc1ccccc1)C(=O)CN1C(=O)NC2(CCCCCCC2)C1=O | -11.7%
COc1ccc2[nH]cc(C(=O)CN3CCC(C)CC3)c2c1 | -5.75%
COCCn1c(SCC(=O)Nc2ccc(OC)cc2OC)nc2ccccc2c1=O | 10.5%
Cc1ccc(C)c(Cn2nnc3c(=O)[nH]c(C4CCCN(C(=O)C5CCCCC5)C4)nc32)c1 (centres unmarked) | -51.5%
CC(=O)Oc1ccc(/C=N/NC(=O)c2ccc(N(C)S(=O)(=O)c3ccccc3)cc2)cc1 | 12.8%
N#Cc1ccc(Cl)cc1NC(=O)COC(=O)[C@H](CCC(N)=O)NC(=O)c1ccc(F)cc1 | 1.75%
O=C(NNC(=S)NCc1ccccc1)c1ccc2c(c1)OCO2 | 8.77%
CCOC(=O)C1(CCCc2ccccc2)CCN(C(=O)C2CCCN(C(N)=O)C2)CC1 (centres unmarked) | -72.4%
CCc1ccc(CN2CCC(n3nccc3NC(=O)c3ccccc3)CC2)o1 | -36%

Structure (SMILES) | hERG current change (%, negative = inhibition) at 10uM
COc1ccccc1CN1CCCC(CNC(=O)c2cccc3ccccc23)C1 (centres unmarked) | -47.8%
O=C(CSc1nncn1-c1ccccc1)Nc1ccccc1 | -0.536%
CCCNC(=S)NC1CC2CCCC(C1)N2CC(C)C.Cl (centres unmarked) | 13.1%
Cc1nnc2ccc(-c3cccc(NS(=O)(=O)c4cc(F)ccc4F)c3)nn12 | -0.0273%
Cc1cc(Cn2nc(-c3ccccc3)cc2C(=O)NCC2CC2)on1 | 9.32%
Cc1ccccc1NC(=O)C1CCN(C(=O)N2CCOc3ccccc32)CC1 | -8.57%
COc1ccc(CCn2c(=N)c(C(=O)NC3CCCC3)cc3c(=O)n4ccccc4nc32)cc1 | -81.9%
O=C(CCn1nc(-c2ccccc2)ccc1=O)N1CCN(c2ccccn2)CC1 | -53.1%
Cc1ccnc(SCc2cn3c(C)cc(C)nc3n2)n1 | -3.93%
COc1ccc(/C=C/C2=NC(=C\N(C)C)/C(=O)O2)cc1 | -37.6%
CCN1CCN(c2nc(NCCO)c3ccccc3n2)CC1.Cl | -16.7%
O=C(CSc1nnc(-c2ccncc2)n1-c1ccccc1)Nc1ccc(C(=O)O)cc1 | 25.5%
COc1cccc(NC(=O)NCCc2ccc(Cl)cc2)c1 | 9.47%
COc1ccccc1OCCCCCCN1CCOCC1.O=C(O)C(=O)O | 0.0271%
CCC(=O)Oc1ccc2c(c1)OC1(OC(C)=O)OC(C)CC1=C2C (centres unmarked) | -5.19%
Cc1cc(C)cc(N(C(=O)Cc2cccs2)C(C(=O)NC2CCCC2)c2ccc(C)o2)c1 (centres unmarked) | 2.77%
Cc1ccccc1C(=O)N1CCC(C(=O)Nc2cccc(F)c2)CC1 | -3.49%
COc1cccc(/C=C/C(=O)OCC(=O)c2c[nH]c3ccccc23)c1 | 13%
Cc1ccc(C(=O)Nc2ccc(C)c(S(=O)(=O)N3CCOCC3)c2)c(C)c1 | -51%

Structure (SMILES) | hERG current change (%, negative = inhibition) at 10uM
Cl.c1ccc2c(NCC3CCCO3)nc(N3CCOCC3)nc2c1 (centres unmarked) | -49.5%
CC1Cc2ccccc2N1CC(=O)NC(c1ccccc1)c1ccccc1.O=C(O)C(=O)O (centres unmarked) | 19.1%
CCOC(=O)c1sc(NC(=O)c2ccc(Cl)s2)cc1C | 3.03%
CC(Oc1ccc2ccc(=O)oc2c1)C(=O)NC1CCN(Cc2ccccc2)CC1 (centres unmarked) | -75%
COC(=O)c1cc(NC(=O)CC2NCCNC2=O)cc(C(=O)OC)c1 (centres unmarked) | 5.72%
CCCOc1ccc(C(=O)NNC(=S)NC(=O)c2cccs2)cc1 | 16.7%
Cc1ccc2nc(/N=C(\N)NC(=O)NC3CCCCC3)nc(C)c2c1 | -76.4%
Cc1ccc(S(=O)(=O)NCCC(=O)OCc2ccc([N+](=O)[O-])cc2)cc1C | -42.3%
CN1CCN(c2ccccc2NC(=O)c2cc(Br)ccc2Cl)CC1 | -76.4%
COc1cc(C(CC(=O)Nc2ccc(Cl)cn2)N2Cc3ccccc3C2=O)cc(OC)c1OC (centres unmarked) | -68.1%
CC1CC(C)CN(CC(=O)NC(c2ccccc2)c2ccccc2)C1.O=C(O)C(=O)O (centres unmarked) | -68.4%
CCN(CC(=O)Nc1ccc(OC)cc1)C(=O)c1ccc2c(=O)n3c(nc2c1)CCC3 | 9.77%
COCC1CCCCN1C(=O)c1ccc(OC2CCN(Cc3ccccn3)CC2)cc1 (centres unmarked) | 1.34%
CCOc1ccc(CN2CCCC(C(=O)c3ccccc3OC)C2)cc1 (centres unmarked) | -82%
COc1ccc(N(CC(=O)Nc2cc(OC)c(OC)cc2C(=O)O)S(=O)(=O)c2c(C)noc2C)cc1 | 15.9%
COc1cccc(N2CCN(C(=O)c3cccnc3)CC2)c1 | 11.2%
Cc1cccn2c(=O)c3cc(C(=O)NCCN4CCOCC4)n(C)c3nc12 | -3.18%
CCOC(=O)c1cc2sc(C)cc2n1CC(=O)N1CCN(C(=O)c2ccco2)CC1 | -8.61%
